Consider 9 compounds from PubChem BioAssay (NCI).

Structures are written as SMILES. Compounds without any hit were thinned out: in the full panel of roughly 83,000, 20% have a hit.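 Single-dose data. Exposure time 48 hours. Values below 10 considered active.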 Unmarked numbers belong to inactive results. Active and inactive are the calls of the source.

Test in all cases: NCI-60 one-dose screen, 48 h (100 = growth as untreated, 0 = no growth, -100 = all killed)
Details in all cases: 10 µM unless noted

Assay [1] has as its system RPMI-8226 leukemia.
Assay [2] deals with OVCAR-8 ovarian.
In assay [3] the test system is OVCAR-5 ovarian.
Assay [4] has as its system OVCAR-4 ovarian.
For assay [5], the system named is SK-OV-3 ovarian.
The subject of assay [6] is IGROV1 ovarian.
Assay [7] relates to OVCAR-3 ovarian.
Assay [8] relates to NCI/ADR-RES ovarian.
The subject of assay [9] is T-47D breast.
The test system of assay [10] is BT-549 breast.
Assay [11] concerns MDA-MB-435 melanoma.
The subject of assay [12] is SW-620 colon.
Assay [13] has as its system MCF7 breast.
Assay [14] relates to HCT-116 colon.
Assay [15] has as its system HCC-2998 colon.
The test system of assay [16] is KM12 colon.
Assay [17] deals with HS 578T breast.

With `Cn1cc(-c2csc(-c3cn(C)c4ncccc34)n2)c2cc(F)cnc21`, the growth in assay [1] is 70.1%; in assay [2] it was 80.8%; in [3], 91.3%; in [4], 93.5%; in assay [5], 107%; in assay [6], 84%. In addition, the growth in assay [7] was 108%; in assay [8] it was 46.9%; in assay [9], 52.2%; in assay [10], 85.7%; in [11] it was 8.5% (active); in assay [12], 61.7%. Further, the growth in assay [13] was 58%; in assay [14] it was 72.5%; in assay [15], 77.3%; in assay [16] it was 60.7%.
In the case of `Oc1[nH]c2ccc(Cl)cc2c1/C=c1/ccc2c(c1)N=C(c1ccc(C(F)(F)F)cc1)N=2`, the growth is 69% in assay [1]; 67.6% in assay [2]; 76.2% in assay [3]; 59.5% in assay [4]; 84.4% in assay [5]; 76.8% in assay [6]. In addition, the growth in [7] was 32.3%; in assay [17], 74%; in assay [8] it was 62.7%; in assay [10] it was 88.4%; in [11], 42.7%; in assay [12], 84.3%. Also, the growth was 27.6% in assay [13], 50.1% in assay [14], 61.5% in [15] and 45.4% in assay [16].
With `Nc1ccc2c(c1)/C(=N/O)c1cc([N+](=O)[O-])ccc1-2`, the growth is 58.9% in [1]; 87% in assay [2]; 102% in assay [3]; 84% in assay [4]; 81.6% in assay [5]; 57% in assay [6]. Further, the growth is 63.8% in [7]; 77.2% in assay [17]; 109% in assay [8]; 50.8% in [10]; 50.9% in assay [11]; 13.1% in [12]. Besides, the growth was 81.8% in assay [13], 47.3% in assay [14], 103% in assay [15] and 64.8% in assay [16].
In the case of `COc1ccc(C2CC(c3cccc(Nc4ccnc5cc(Cl)ccc45)c3)=NN2C=O)cc1` (configuration not stated), the growth in assay [1] was 21.5%; in assay [2], 35.1%; in assay [3], 45.3%; in [4], 61.7%; in assay [5] it was 19%; in assay [6] it was 32.7%. For the same compound, the growth in [7] was -22.7% (active); in [17] it was -3.1% (active); in assay [8] it was 8.68% (active); in assay [10], 30.9%; in assay [11], -36% (active); in assay [12], 18.7%. Also, the growth is 22.4% in assay [13], 7.09% (active) in assay [14], 35.4% in [15] and 23.1% in assay [16].
Turning to `CCOC(=O)c1c2c(c(C)n1Cc1ccc(OC)cc1)-c1nc(N)ncc1CC2`, the growth is 119% in assay [1]; 115% in assay [2]; 103% in assay [3]; 112% in assay [4]; 107% in assay [5]; 104% in assay [7]. For the same compound, the growth was 111% in assay [17]; 104% in assay [8]; 105% in assay [9]; 119% in assay [10]; 110% in assay [11]; 100% in assay [12]. Further, the growth in assay [13] is 106%; in assay [14], 94.8%; in [15], 80.3%; in [16] it was 109%.
As to `C[C@]12CC[C@@H]3c4ccc(O)c([N+](=O)[O-])c4CC[C@H]3[C@@H]1CC[C@@H]2NS(=O)(=O)c1ccc(C(F)(F)F)cc1`, the growth is 15.6% in [1]; 26.9% in assay [2]; 80.8% in [3]; 31% in assay [4]; 74.2% in [5]; 23.2% in assay [7]. The growth was 52.7% in assay [17]; 27.7% in [8]; 18.6% in assay [9]; 30.9% in assay [10]; 17.3% in [11]; 34.2% in assay [12]. For the same compound, the growth is 11.8% in assay [13], 15.5% in assay [14], 53.8% in assay [15] and 19.9% in assay [16].
In the case of `O=C(Nc1cccc2ccccc12)c1cc2c(cc1Br)OCO2`, the growth in assay [1] was 66.1%; in assay [2], 106%; in assay [3], 96.8%; in assay [4], 83.5%; in assay [5], 80.9%; in assay [7], 104%. In addition, the growth was 125% in [17]; 92.5% in assay [8]; 83.9% in assay [9]; 61% in assay [10]; 111% in assay [11]; 100% in assay [12]. For the same compound, the growth is 79.9% in [13], 236% in [14], 97.3% in assay [15] and 103% in [16].
`CCOC(=O)/C=C(/C)Sc1cc(O)c2ccccc2c1O`: the growth in assay [1] was 40.7%; in [2], 24.3%; in assay [3], 93%; in assay [4] it was 51.1%; in assay [5], 6.27% (active); in assay [7], 13.4%. The growth in [17] is -28.2% (active); in assay [8], 21.6%; in assay [9], 36.8%; in assay [10], -37.1% (active); in [11], -82.2% (active); in assay [12], -40.2% (active). The growth in assay [13] is -75.9% (active); in assay [14] it was 122%; in assay [15] it was 17.3%; in [16], 3.07% (active).
For the compound `CN(C)c1ccc(/C=C\c2ccnc3ccccc23)cc1`, the growth in [1] is -18.1% (active); in [2], 63.6%; in [3] it was 65%; in assay [4], 68.2%; in assay [5], 55.2%; in assay [17], 84.9%. Further, the growth in [8] is -35.5% (active); in assay [9] it was 65.4%; in [10] it was -0.99% (active); in [11], 33.6%; in assay [12] it was 87.7%; in assay [13], 39.1%. Moreover, the values for the growth in assay [14] and in assay [16] were 62.6% and 55.8%, respectively.
